Measured values reported in the supplement of paper PMC8728848.
This excerpt belongs to a sample that is enriched for the strongest signals.

How the values were obtained:
Assay in all cases: glycan array binding signal (z-score within array); higher = stronger binding
Conditions in all cases: glycan notation: IUPAC condensed, linker removed
[1] = molecular target: Fuc(a1-2)Gal(b1-3)GlcNAc(b1-3)GalNAc
Summary of the method: (§1)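 Glycan array binding is given as a within-array Z-score, which can be read as non-binding when negative. The arrays, 3228 of them, came from the Consortium for Functional Glycomics database and were retained only where the protein sequence was available. Z-scores were averaged across arrays of the same protein sequence at different concentrations or buffers and across linkers.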

[2] = molecular target: Fuc(a1-2)Gal(b1-3)[Fuc(a1-4)]GlcNAc
Summary of the method: as §1

[3] = molecular target: Fuc(a1-2)Gal(b1-4)GlcNAc(b1-6)GalNAc
Summary of the method: as §1

[4] = molecular target: Fuc(a1-2)Gal(b1-4)[Fuc(a1-3)]GlcNAc(b1-3)Gal(b1-4)[Fuc(a1-3)]GlcNAc(b1-3)Gal(b1-4)[Fuc(a1-3)]GlcNAc
Summary of the method: as §1

[5] = molecular target: Fuc(a1-2)[Gal(a1-3)]Gal(b1-3)GlcNAc
Summary of the method: as §1

[6] = molecular target: Fuc(a1-2)[Gal(a1-3)]Gal(b1-4)GlcNAc
Summary of the method: as §1

[7] = molecular target: Fuc(a1-2)[Gal(a1-3)]Gal(b1-4)[Fuc(a1-3)]GlcNAc
Summary of the method: as §1

[8] = molecular target: Fuc(a1-2)[GalNAc(a1-3)]Gal(b1-4)GlcNAc(b1-2)Man
Summary of the method: as §1

[9] = molecular target: Fuc(a1-2)[GalNAc(b1-3)]Gal
Summary of the method: as §1

[10] = molecular target: Fuc(a1-3)[Gal(b1-4)]GlcNAc(b1-3)GalNAc
Summary of the method: as §1

[11] = molecular target: Gal(a1-3)Gal(b1-3)GlcNAc
Summary of the method: as §1

[12] = molecular target: Gal(a1-3)Gal(b1-4)[Fuc(a1-3)]GlcNAc
Summary of the method: as §1

[13] = molecular target: Gal(b1-3)Gal
Summary of the method: as §1

[14] = molecular target: Gal(b1-3)GlcNAc
Summary of the method: as §1

[15] = molecular target: Gal(b1-3)GlcNAc(b1-3)Gal(b1-4)GlcNAc(b1-2)[Gal(b1-3)GlcNAc(b1-3)Gal(b1-4)GlcNAc(b1-6)]Man(a1-6)[Gal(b1-3)GlcNAc(b1-3)Gal(b1-4)GlcNAc(b1-2)Man(a1-3)]Man(b1-4)GlcNAc(b1-4)[Fuc(a1-6)]GlcNAc
Summary of the method: as §1

[16] = molecular target: Gal(b1-3)GlcNAc(b1-3)Gal(b1-4)GlcNAc(b1-6)[Gal(b1-3)GlcNAc(b1-3)]Gal(b1-4)Glc
Summary of the method: as §1

[17] = molecular target: Gal(b1-4)Gal
Summary of the method: as §1

[18] = molecular target: Gal(b1-4)GlcNAc(b1-2)Man(a1-3)[Gal(b1-4)GlcNAc(b1-2)Man(a1-6)]Man(b1-4)GlcNAc(b1-4)[Fuc(a1-6)]GlcNAc
Summary of the method: as §1

[19] = molecular target: Gal(b1-4)GlcNAc(b1-2)Man(a1-3)[Gal(b1-4)GlcNAc(b1-2)Man(a1-6)][GlcNAc(b1-4)]Man(b1-4)GlcNAc(b1-4)[Fuc(a1-6)]GlcNAc
Summary of the method: as §1

[20] = molecular target: Gal(b1-4)GlcNAc(b1-2)[Gal(b1-4)GlcNAc(b1-4)]Man(a1-3)[GlcNAc(b1-4)][Gal(b1-4)GlcNAc(b1-2)Man(a1-6)]Man(b1-4)GlcNAc(b1-4)GlcNAc
Summary of the method: as §1

[21] = molecular target: Gal(b1-4)GlcNAc(b1-2)[Gal(b1-4)GlcNAc(b1-6)]Man(a1-6)[GlcNAc(b1-4)][Gal(b1-4)GlcNAc(b1-2)[Gal(b1-4)GlcNAc(b1-4)]Man(a1-3)]Man(b1-4)GlcNAc(b1-4)[Fuc(a1-6)]GlcNAc
Summary of the method: as §1

[22] = molecular target: Gal(b1-4)GlcNAc(b1-3)Gal(b1-4)GlcNAc(b1-2)Man(a1-3)[Gal(b1-4)GlcNAc(b1-3)Gal(b1-4)GlcNAc(b1-2)Man(a1-6)]Man(b1-4)GlcNAc(b1-4)[Fuc(a1-6)]GlcNAc
Summary of the method: as §1

[23] = molecular target: Gal(b1-4)GlcNAc(b1-3)Gal(b1-4)GlcNAc(b1-3)Gal(b1-4)GlcNAc(b1-3)Gal(b1-4)GlcNAc(b1-2)Man(a1-3)[Gal(b1-4)GlcNAc(b1-3)Gal(b1-4)GlcNAc(b1-3)Gal(b1-4)GlcNAc(b1-3)Gal(b1-4)GlcNAc(b1-2)Man(a1-6)]Man(b1-4)GlcNAc(b1-4)GlcNAc
Summary of the method: as §1

[24] = molecular target: Gal(b1-4)GlcNAc(b1-3)Gal(b1-4)GlcNAc(b1-3)Gal(b1-4)GlcNAc(b1-3)Gal(b1-4)GlcNAc(b1-2)Man(a1-3)[Gal(b1-4)GlcNAc(b1-3)Gal(b1-4)GlcNAc(b1-3)Gal(b1-4)GlcNAc(b1-3)Gal(b1-4)GlcNAc(b1-2)Man(a1-6)]Man(b1-4)GlcNAc(b1-4)[Fuc(a1-6)]GlcNAc
Summary of the method: as §1

[25] = molecular target: Gal(b1-4)GlcNAc(b1-3)Gal(b1-4)GlcNAc(b1-3)Gal(b1-4)GlcNAc(b1-3)Gal(b1-4)GlcNAc(b1-3)Gal(b1-4)GlcNAc(b1-2)Man(a1-3)[Gal(b1-4)GlcNAc(b1-3)Gal(b1-4)GlcNAc(b1-3)Gal(b1-4)GlcNAc(b1-3)Gal(b1-4)GlcNAc(b1-3)Gal(b1-4)GlcNAc(b1-2)Man(a1-6)]Man(b1-4)GlcNAc(b1-4)[Fuc(a1-6)]GlcNAc
Summary of the method: as §1

[26] = molecular target: Gal(b1-4)GlcNAc(b1-3)Gal(b1-4)GlcNAc(b1-3)Gal(b1-4)GlcNAc(b1-3)Gal(b1-4)GlcNAc(b1-3)Gal(b1-4)GlcNAc(b1-2)[Gal(b1-4)GlcNAc(b1-3)Gal(b1-4)GlcNAc(b1-3)Gal(b1-4)GlcNAc(b1-3)Gal(b1-4)GlcNAc(b1-3)Gal(b1-4)GlcNAc(b1-6)]Man(a1-6)[Gal(b1-4)GlcNAc(b1-3)Gal(b1-4)GlcNAc(b1-3)Gal(b1-4)GlcNAc(b1-3)Gal(b1-4)GlcNAc(b1-3)Gal(b1-4)GlcNAc(b1-2)Man(a1-3)]Man(b1-4)GlcNAc(b1-4)[Fuc(a1-6)]GlcNAc
Summary of the method: as §1

[27] = molecular target: Gal(b1-4)GlcNAc(b1-3)GalNAc
Summary of the method: as §1

[28] = molecular target: Gal3S6S(b1-4)GlcNAc6S
Summary of the method: as §1

B1: AFL5 (Aspergillus fumigatus), Q4WB00 (protein)
chain: MDNFMEMTKKLGHQPELLRLRALDATYDDALEGKLVVAPLDMSEPGKKILDSGTADGTWLRNVRSKQSVPHDYYGSDVEGELFPKDPDGITYFAHSFKDPWPQQYLGFFDLVHIRGSLAGSAPEGPAPVIQNLTTLLKPGGWVQLMEMNAFSPPPNGPAMTDFAKMASEMFTGIGVGDFANNNKSMLEDAGLKNVQEKRVIVNLGKKAKPELHDQSIHGVTGPIVPLTSVARTVKSSFTGEQLDALPARVKEELETEGGQVEMIIAFGQKA
**Q.** With B1 as the binder, how does the “glycan array binding signal (z-score)” value [1] read?
**A.** -0.31

**Q.** And the “glycan array binding signal (z-score)” value [2]?
**A.** -0.036

**Q.** And the “glycan array binding signal (z-score)” value [3]?
**A.** -0.782

**Q.** What about the “glycan array binding signal (z-score)” value [4] of the same binder?
**A.** -0.555

**Q.** What about the “glycan array binding signal (z-score)” value [5] of the same binder?
**A.** -0.252

**Q.** And the “glycan array binding signal (z-score)” value [6]?
**A.** -0.456

**Q.** What about the “glycan array binding signal (z-score)” value [7] of the same binder?
**A.** -0.109

**Q.** What about the “glycan array binding signal (z-score)” value [8] of the same binder?
**A.** -0.322

**Q.** What about the “glycan array binding signal (z-score)” value [9] of the same binder?
**A.** -0.258

**Q.** And the “glycan array binding signal (z-score)” value [10]?
**A.** -0.016

**Q.** And the “glycan array binding signal (z-score)” value [11]?
**A.** -0.285

**Q.** What about the “glycan array binding signal (z-score)” value [12] of the same binder?
**A.** 21.5

**Q.** What about the “glycan array binding signal (z-score)” value [13] of the same binder?
**A.** -0.063

**Q.** And the “glycan array binding signal (z-score)” value [14]?
**A.** -0.272

**Q.** And the “glycan array binding signal (z-score)” value [15]?
**A.** 1.17

**Q.** And the “glycan array binding signal (z-score)” value [16]?
**A.** -0.412

**Q.** And the “glycan array binding signal (z-score)” value [17]?
**A.** -0.502

**Q.** What about the “glycan array binding signal (z-score)” value [18] of the same binder?
**A.** 0.004

**Q.** And the “glycan array binding signal (z-score)” value [19]?
**A.** -0.411

**Q.** And the “glycan array binding signal (z-score)” value [20]?
**A.** -0.134

**Q.** What about the “glycan array binding signal (z-score)” value [21] of the same binder?
**A.** 3.2

**Q.** What about the “glycan array binding signal (z-score)” value [22] of the same binder?
**A.** 1.35

**Q.** And the “glycan array binding signal (z-score)” value [23]?
**A.** 0.075

**Q.** And the “glycan array binding signal (z-score)” value [24]?
**A.** 1.69

**Q.** And the “glycan array binding signal (z-score)” value [25]?
**A.** 1.46

**Q.** And the “glycan array binding signal (z-score)” value [26]?
**A.** 1.6

**Q.** And the “glycan array binding signal (z-score)” value [27]?
**A.** -0.561

**Q.** And the “glycan array binding signal (z-score)” value [28]?
**A.** 0.29
